# Source: PubChem BioAssay (National Center for Advancing Translational Sciences (NCATS))
# MCF10A rerep = A quantitative high throughput screen for small molecules that induce DNA re-replication in MCF 10a normal breast cells; MCF 10A DNA re-replication, Hoechst nuclear intensity, 48 h; 350,000 compounds, 2.9% hits; Potency, µM (highest dose often 46.1 µM), hits mostly activators; further: nearly all actives have a fitted effect of over 50% in size
# TDP1 cell CPT = qHTS for Inhibitors of human tyrosyl-DNA phosphodiesterase 1 (TDP1): qHTS in cells in presence of CPT. chicken DT40 Tdp1-/-;hTDP1 cells + 20 nM CPT, ATP luminescence, 48 h. Potency, µM (series often up to 46.2 µM), hits mostly inhibitors. 420,000 compounds, 12% hits. AID 686979, 2013; further: nearly all actives have a fitted effect of over 55% in size
#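 Chicken DT40 Tdp1-/- cells stably complemented with human TDP1 were seeded at 400 cells/well in medium containing 20 nM camptothecin, exposed to pin-transferred compounds, and grown at 37 °C for at least 48 hr. Viability was read as ATP luminescence.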
# Chronic BCR inh = qHTS Assay to Find Inhibitors of Chronic Active B-Cell Receptor Signaling | ABC-DLBCL IkBa-CBG/CBR reporter, luminescence ratio, 4 h | Potency, µM (series often up to 46.1 µM), actives largely listed as inhibitors | 340,000 compounds, 0.05% hits | AID 493014, 2011; active means well fitted inhibition curve with a large enough effect in the signal ratio, with a control signal flat, not every such curve was filed as active; inconclusive means small, poorly fitted or top-dose-only effect, or effect the other way, or a change in a side signal; the % refers to the signal ratio
#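 Cell line TMD8 (human ABC DLBCL), stably expressing tet-inducible CBG68-IkBa fusion and CBR; IMDM/0.5% FBS; cpd up to 46 uM; dox induction, 4 h, 37C/5% CO2; dual luminescence; green/red ratio; MG132 control.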
# TDP1 cell noCPT = qHTS for Inhibitors of human tyrosyl-DNA phosphodiesterase 1 (TDP1): qHTS in cells in absence of CPT. 420,000 compounds, 15% hits. Potency, µM (doses to about 46.2 µM), hits mostly inhibitors. DT40 Tdp1-/- hTDP1 cells, no CPT, ATP luminescence, 48 h; further: nearly all actives have a fitted effect of over 55% in size
#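 Growth of hTDP1-complemented DT40 Tdp1-knockout cells is measured by ATP luminescence after at least 48 hr compound exposure at 37 °C, with DMSO substituting for the 20 nM CPT used in the parallel screen.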
# IL-1B inflam inh = qHTS for Inhibitors of Inflammasome Signaling: IL-1-beta AlphaLISA Primary Screen; THP-1 LPS/ATP IL-1B secretion, AlphaLISA, 16 h; active compounds read low; activity change, % at 57.5 µM; 360,000 compounds, 4.7% hits; in the data active means activity change below about -50%; inconclusive means mostly about -30% to -49%
#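 Secreted IL-1B measured by AlphaLISA bead assay after 16 h compound exposure of THP-1 cells; compounds (final up to 57.5 uM) added 1 h before LPS (250 ng/mL) and ATP (1.25 mM) stimulation; lower signal means less secretion.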
# SW480 rerep = A quantitative high throughput screen for small molecules that induce DNA re-replication in SW480 colon adenocarcinoma cells. SW480 DNA re-replication, Hoechst DNA content imaging, 48 h. 340,000 compounds, 1.8% hits. Potency, µM (titrated, usually from 46.1 µM), hits mostly activators. AID 624297, 2012; further: nearly all actives have a fitted effect of over 55% in size
#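 Treated cells incubate 48 hr (37 C, 5% CO2), are stained 40 min with Hoechst, and nuclear fluorescence is enumerated; a rise in nuclei with high DNA signal marks re-replication.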
# Hits are given with their value; i = inactive; ? = inconclusive; nt = not tested or not shown; [ ] = dose if it differs, or a comment. Rows were chosen to be rich in hits. Some 19% of all compounds tested hit in one or more screens of this group. Unless noted, the call rests on the fitted dose curve; in most records, active means well fitted curve in the direction sought with a large enough effect; inconclusive means small, poorly fitted or top-dose-only effect, or another doubt; inactive means no such curve, though single readings can be large; an effect the other way counts as inactive or inconclusive.
SMILES,MCF10A rerep,TDP1 cell CPT,Chronic BCR inh,TDP1 cell noCPT,IL-1B inflam inh,SW480 rerep
COc1cc(-c2nc(Cn3nnc(C(=O)Nc4ccc(C)cc4C)c3C)c(C)o2)cc(OC)c1OC,nt,?,nt,21µM,nt,nt
Cc1ccc2c(c1)c1c3n2CCCNC3CCC1 (stereo not drawn),i,?,?,?,-55,i
COc1ccccc1Cc1c(-c2ccc(C#N)cc2)nc2c3ccccc3ccn12,nt,21µM,nt,21µM,i,nt
CCC1(c2ccc(F)cc2)NC(=O)N(CC(=O)Nc2cc(C)on2)C1=O (stereo not drawn),i,i,i,i,i,i
CCOC(=O)c1ccc(NC(=O)c2nc[nH]c2C(=O)NCCCNC(=O)c2[nH]cnc2C(=O)Nc2ccc(C(=O)OCC)cc2)cc1,i,i,i,i,i,i
CCOc1ccc(NC(=O)Cn2c(=O)n(-c3cccc(OC)c3)c(=O)c3c4c(sc32)CCCC4)cc1,nt,?,nt,i,nt,nt
COc1cc2nc(C3CCC3)nc(N3CCN(c4ccccn4)CC3)c2cc1OC,?,9.2µM,?,9.2µM,-99,i
CC(=O)c1cc(-c2ccccc2)n(CC(=O)N2CCC(C)CC2)c1C,i,?,?,29µM,i,i
Cc1ccccc1Nc1nnc(-c2ccc(C)c(S(=O)(=O)N3CCOCC3)c2)c2ccccc12,nt,?,nt,16µM,nt,nt
COc1cc(C2CC(=O)Oc3c(C(CCN4CCCC(C)C4)c4ccc(N(C)C)cc4)c(OC)cc(OC)c32)cc(OC)c1OC (stereo not drawn),i,i,?,i,?,i[9.22 µM]
CC(C)c1ccc(NC(=O)c2cc(Br)ccc2Br)cc1,?,?,i,25.9µM,i,i
Nc1ccccc1C(=O)NNc1c2ccccc2nc2ccccc12,i,?,i,13µM,i,i
COC(=O)c1sccc1S(=O)(=O)N(CC(=O)NCc1ccc(C)cc1)c1ccc(C)cc1,nt,23µM,nt,?,nt,nt
O=Nc1c(O)[nH]c2ccc(Cl)cc12,i,i,?,?,-72,i
CCOc1ccc(N(CC(=O)Nc2cc(Cl)ccc2C)S(C)(=O)=O)cc1,?,?,i,23µM,i,18µM
COc1ccc(S(=O)(=O)N2CCCCCC2)cc1NC(=O)Cc1ccccc1,i,i,i,i,i,i
Cn1cccc1C(C#N)c1ncc(C(F)(F)F)cc1Cl (stereo not drawn),?,?,?,7.31µM,i,?
C[C@@H]1CCCCO[C@H](CN(C)C(=O)Nc2ccc(C(F)(F)F)cc2)[C@@H](C)CN([C@H](C)CO)C(=O)c2cc(NC(=O)c3ccncc3)ccc2O1,nt,20.6µM,nt,14.6µM,i,nt
CN1/C(=C\C=C2/SC(=S)N(CC(=O)O)C2=O)C(C)(C)c2ccccc21,i,i,i,?,i,i
CCOC(=O)C1CCCN(C(=O)c2ccc(OC)cc2)CC1 (stereo not drawn),nt,i,nt,i,i,nt
CCOc1ccc(CCNC(=O)c2ccc(S(=O)(=O)N3CCCC3)cc2)cc1OCC,i,?,i,?,i,i
CCc1nn(CC(=O)Nc2cccc(C(C)=O)c2)c(=O)c2cc3sccc3n12,nt,18.4µM,nt,?,nt,nt
Cc1ccc2c(C)c(C(=O)N(Cc3ccc(N(C)C)cc3)Cc3ccco3)oc2c1C,nt,?,nt,13µM,nt,nt
O=C(OCc1ccccc1)N1CCC2CC1c1cc(NCCc3ccccc3)ccc12 (stereo not drawn),i,?,nt,?,i,?
O=C(OCc1ccccc1)c1cccc(-c2nnn(Cc3ccccc3)n2)c1,i,i,?,i,i,i
SMILES,MCF10A rerep,TDP1 cell CPT,Chronic BCR inh,TDP1 cell noCPT,IL-1B inflam inh,SW480 rerep
Cc1cc(-c2ccccc2)nc(N2CCN(c3ccccn3)CC2)n1,i,?,i,?,i,i
CC(=O)c1cccc(N(CC(=O)NC2CCCCC2)C(=O)CCC(=O)Nc2nc(C)cs2)c1,i,i,i,i,i,i
CC1CCN(c2nc3ccc(C(=O)NCc4ccccc4)cc3s2)CC1,nt,i,nt,i,nt,nt
Cc1ccc2nc(Nc3ccccc3)c(/C=N/O)c(=O)n2c1,?,2.59µM,?,6.51µM,?,?
COc1ccc(CN2C(=O)CSCC2(C)C(=O)NCc2ccccc2)cc1OC (stereo not drawn),nt,i,nt,?,i,nt
COc1cc(NCc2ccccc2O)c2ncccc2c1,21µM,i,i,?,i,i
Cn1ncc2c(NCc3ccco3)ncnc21,nt,i,nt,i,nt,nt
CCOC(=O)c1cccc(NC(=O)CCc2ccccc2)c1,?,i,i,i,i,i
CC(NC(=O)CCc1nc2cc(S(=O)(=O)N3CCOCC3)ccc2n1C)c1ccc(S(N)(=O)=O)cc1 (stereo not drawn),i,i,i,i,i,i
COc1ccccc1C(=O)COC(=O)C1CCN(S(=O)(=O)c2ccccc2)CC1,nt,i,nt,i,i,nt
c1ccc(-c2nnc(CN3CCN(C(c4ccccc4)c4ccccc4)CC3)o2)cc1,i,?,?,?,i,i
